# According to ChEMBL document CHEMBL1201862, “PubChem BioAssay data set” (2004):
# “And” between values parts separate entries of the source, which are not always exact repeats. Equal values may be shown once.
# Experiment: A High Throughput Confirmatory Assay used to Identify Novel Compounds that Inhibit Mycobacterium Tuberculosis in the absence of Glycerol using Purified and Synthesized Compounds (7).
# Assay type: functional; call rule not given here
row,SMILES,IC90
1,CC1CC(C)CN(C(=O)c2ccc(CNc3c(N4CCCC4)c(=O)c3=O)cc2)C1 (stereo not drawn),> 100 µM (active)
2,CC1CCCN(C(=O)c2ccc(CNc3c(N4CCCCC4)c(=O)c3=O)cc2)C1 (stereo not drawn),> 100 µM (active)
3,CC1CCN(C(=O)c2ccc(CNc3c(N4CCCC4)c(=O)c3=O)cc2)CC1,> 100 µM (active)
4,O=C(c1ccc(CNc2c(N3CCCC3)c(=O)c2=O)cc1)N1CC=C(c2ccccc2)CC1,> 68.8 µM (active) and > 79.4 µM (active)
5,O=C(C1CCC(CNc2c(N3CCCCC3)c(=O)c2=O)CC1)N1CCCCC1 (stereo not drawn),> 100 µM (active)
6,O=C(NCCc1ccc(Cl)cc1)C1CCC(CNc2c(N3CCCCC3)c(=O)c2=O)CC1 (stereo not drawn),> 100 µM (active)
7,COc1ccc(N2CCN(C(=O)c3ccc(CNc4c(N5CCOCC5)c(=O)c4=O)cc3)CC2)cc1,> 100 µM (active)
8,CC(=O)c1ccc(NC(=O)c2ccc(CNc3c(N4CCOCC4)c(=O)c3=O)cc2)cc1,> 100 µM (active)
9,CC1CC(C)CN(C(=O)C2CCC(CNc3c(N4CCCCC4)c(=O)c3=O)CC2)C1 (stereo not drawn),> 75 µM (active) and > 100 µM (active)
10,O=C(c1ccc(CNc2c(N3CCCC3)c(=O)c2=O)cc1)N1CCc2ccccc2C1,> 100 µM (active)
11,O=C(NCCc1ccc(Cl)cc1)c1ccc(CNc2c(N3CCOCC3)c(=O)c2=O)cc1,> 100 µM (active)
12,CC(C)OC(=O)CSc1ncnc2c1cnn2-c1ccccc1,> 100 µM (active)
13,CC1CCCN(C(=O)C2CCC(CNc3c(N4CCCCC4)c(=O)c3=O)CC2)C1 (stereo not drawn),> 100 µM (active)
